DT40 TDP1 CPT = DT40-hTDP1 cell growth loss with CPT; chicken DT40 Tdp1-/-;hTDP1 cells + 20 nM CPT, ATP luminescence, 48 h; Potency, µM (top dose mostly 46.2 µM), inactives show at the top dose activity change, negative = growth inhibition, most hits filed as inhibitors; hit rate 12% among 420,000; AID 686979; further: potency means the concentration at half of the fitted maximal effect; nearly all actives have a fitted effect of over 55% in size
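Chicken DT40 Tdp1-/- cells complemented with human TDP1, 400 cells/well, exposed to compounds plus 20 nM camptothecin for at least 48 h at 37 C; viability read as ATP content by CellTiter-Glo luminescence.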
CtBP-E1A inh = CtBP/E1A binding inhibition; AlphaScreen GST-E1A/His-CtBP binding, 1536-well; hits give low values; activity change, % (concentration not given with the values); hit rate 0.49% among 340,000; in the data active means activity change below about -65%; inconclusive means mostly about -30% to -63%
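GST-E1A and His-tagged CtBP (125 nM each as 5X stock) were preincubated with pin-transferred compound for 2 h at 37 °C in the dark, then glutathione donor and nickel acceptor beads were added for 1 h before AlphaScreen reading.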
TDP1 inh = TDP1 (human) enzyme inhibition. Q9NUW8. recombinant TDP1, AlphaScreen DNA substrate cleavage. Potency, µM (highest dose often 130 µM), for the others: top-dose activity change, negative = inhibition, hits mostly inhibitors. hit rate 0.28% among 350,000. AID 485290; further: potency means the concentration at half of the fitted maximal effect; nearly all actives have a fitted effect of over 40% in size
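Recombinant human Tdp1 (E. coli-expressed, 1 nM final) preincubated with compounds 15 min at room temperature, then 5'-biotin/3'-phosphotyrosine-FITC DNA substrate (15 nM final) added for 5 min. AlphaScreen beads (10 ug/ml final) added 10 min; cleavage lowers signal.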
TDP1 cell noCPT = qHTS for Inhibitors of human tyrosyl-DNA phosphodiesterase 1 (TDP1): qHTS in cells in absence of CPT | DT40 Tdp1-/- hTDP1 cells, no CPT, ATP luminescence, 48 h | Potency, µM (series often up to 46.2 µM), for the others: at the top dose activity change, negative = growth inhibition, hits mostly inhibitors | hit rate 15% among 420,000; further: potency means the concentration at half of the fitted maximal effect; nearly all actives have a fitted effect of over 55% in size
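Growth of hTDP1-complemented DT40 Tdp1-knockout cells is measured by ATP luminescence after at least 48 hr compound exposure at 37 °C, with DMSO substituting for the 20 nM CPT used in the parallel screen.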
Six1-Eya2 inh = blocks human Six1 binding to Eya2 | activity change, % (concentration not given with the values) | AlphaScreen GST-Six1/His-Eya2 binding, biochemical; hits give low values | hit rate 0.56% among 360,000 | AID 651725; in the data active means activity change below about -65%; inconclusive means mostly about -30% to -63%
Target sequence (O00167 whole entry, looked up): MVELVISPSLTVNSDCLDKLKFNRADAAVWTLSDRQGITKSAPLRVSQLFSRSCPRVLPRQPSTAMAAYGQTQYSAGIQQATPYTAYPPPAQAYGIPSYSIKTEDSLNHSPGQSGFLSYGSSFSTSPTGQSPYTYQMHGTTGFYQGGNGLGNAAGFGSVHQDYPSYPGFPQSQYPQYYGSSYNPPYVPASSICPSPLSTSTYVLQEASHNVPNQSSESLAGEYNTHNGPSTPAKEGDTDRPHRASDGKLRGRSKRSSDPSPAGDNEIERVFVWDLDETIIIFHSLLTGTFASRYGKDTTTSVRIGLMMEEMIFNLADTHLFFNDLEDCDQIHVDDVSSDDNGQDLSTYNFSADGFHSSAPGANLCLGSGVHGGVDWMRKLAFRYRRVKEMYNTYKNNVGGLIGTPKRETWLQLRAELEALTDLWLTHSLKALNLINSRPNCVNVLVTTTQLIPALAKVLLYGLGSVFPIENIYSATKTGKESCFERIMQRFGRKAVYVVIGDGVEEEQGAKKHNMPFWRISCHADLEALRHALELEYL
Target sequence (Q15475 whole entry, looked up): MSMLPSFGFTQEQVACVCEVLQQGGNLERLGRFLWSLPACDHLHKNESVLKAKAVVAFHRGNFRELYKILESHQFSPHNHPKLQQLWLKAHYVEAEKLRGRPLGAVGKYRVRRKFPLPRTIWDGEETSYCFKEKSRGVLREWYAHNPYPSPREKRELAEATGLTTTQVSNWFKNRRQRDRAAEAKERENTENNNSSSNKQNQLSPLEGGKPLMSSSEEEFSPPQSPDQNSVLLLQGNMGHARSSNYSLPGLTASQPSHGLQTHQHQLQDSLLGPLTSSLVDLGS
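AlphaScreen luminescence read after one hour at 37 °C in darkness. Pin-transferred compounds met GST-Six1 and His-Eya2 protein (5X stock 250 nM/500 nM) plus glutathione donor and Ni-chelate acceptor beads (5X, 50 ug/mL).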
IL-1B inflam inh = blocks inflammasome-driven IL-1 beta release | THP-1 LPS/ATP IL-1B secretion, AlphaLISA, 16 h; hits give low values | activity change, % at 57.5 µM | hit rate 4.7% among 360,000; in the data active means activity change below about -50%; inconclusive means mostly about -30% to -49%
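Secreted IL-1B measured by AlphaLISA bead assay after 16 h compound exposure of THP-1 cells; compounds (final up to 57.5 uM) added 1 h before LPS (250 ng/mL) and ATP (1.25 mM) stimulation; lower signal means less secretion.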
* marks the source's active call; other numbers are inactive results; i = inactive; ? = inconclusive; / = not tested or not shown; [ ] = dose if it differs, or a comment. A selection: hits, their analogues and other compounds. The true share with any hit is near 18%. Unless noted, the call rests on the fitted dose curve; in most records, active means well fitted curve in the direction sought with a large enough effect; inconclusive means small, poorly fitted or top-dose-only effect, or another doubt; inactive means no such curve, though single readings can be large; an effect the other way counts as inactive or inconclusive. On the % scale 0 is the no-effect control and ±100 the full control effect.

SMILES	DT40 TDP1 CPT	CtBP-E1A inh	TDP1 inh	TDP1 cell noCPT	Six1-Eya2 inh	IL-1B inflam inh
CCOC(=O)C1CCN(C(=O)c2cc(-c3ccncc3)nc3ccccc23)CC1	?	/	0%	21µM*	11	10
CC1(C(=O)Nc2nc3ccc(S(C)(=O)=O)cc3s2)CC1(Cl)Cl (stereo not given)	?	5	/	?	4	-20
CCN(CC)Cc1c(O)ccc2c(=O)c(Oc3ccccc3OC)coc12	-10%	17	2%	-2%	-4	1
Cc1cccc(N2CCN(C(=O)c3nn(C)c4c3CS(=O)(=O)c3ccccc3-4)CC2C)c1 (stereo not given)	23µM*	-26	4%	18µM*	-9	-21
COc1cccc(C2c3c(ncn(-c4ccccc4SC)c3=N)Oc3ccc4ccccc4c32)c1 (stereo not given)	/	/	5%	/	/	/
O=C(CNC(=O)c1ccccc1F)OCC(=O)N1CCCc2ccccc21	22%	7	4%	1%	5	2
COCCn1c(SCc2ccc(Cl)cc2)nc2c1c(=O)[nH]c(=O)n2C	8%	8	/	?	-14	16
Cc1cc(NC(=O)CSc2nc3cc(Cl)ccc3c(=O)n2CC(C)C)no1	/	/	2%	/	/	/
CCOC(=O)c1c(NC(=O)C2=COCCO2)sc2c1CCN(C(=O)OC)C2	?	4	/	18µM*	8	-26
CC(c1ccccc1)n1c(SCC(=O)N2CC(=O)Nc3ccccc32)nc2ccccc2c1=O (stereo not given)	26µM*	-5	5%	21µM*	-19	-3
O=C(Nc1ccccc1)Nc1nc(-c2ccc(F)c(F)c2)cs1	5.8µM*	-6	/	2.9µM*	-1	15
C=C(C)C1Cc2c(C)nn(-c3cccc4cccnc34)c2C1 (stereo not given)	?	5	10%	?	-4	67
CC(C)OC(=O)/C(=C\C=C\c1ccccc1)NC(=O)c1ccccc1	-1%	2	-1%	-24%	4	-22
CC1CCN(S(=O)(=O)c2ccc(C(=O)Nc3nnc(-c4ccco4)o3)cc2)CC1	15µM*	?	5%	18µM*	?	i
CCOC(=O)C1=C(C)N(C[C@@H]2CC[C@@H](Cc3ccc(-c4ccccc4)cc3)O2)C(=O)NC1c1ccc(Cl)cc1 (stereo not given in full)	?	-15	1%[56.1 µM]	21µM*	-28	-52*
C#CCN(C[C@@H]1[C@@H](OC(=O)NCc2ccccc2F)[C@@H](OC(=O)NCc2ccccc2F)CN(C(=O)OC(C)C)N1C(=O)OC(C)C)S(=O)(=O)c1ccc(C)cc1	7.3µM*	-3	/	7.3µM*	2	-20
O=C(O)c1ccccc1C(=O)N1CCN(c2ccccc2)CC1	4%	2	2%	-20%	-3	0
CC1(OC(=O)CCc2ccccc2)C(=O)C=C2C=C(c3ccc(C#N)cc3)N(CCN3CCOCC3)C=C2C1=O (stereo not given)	-4%	3	-1%[12.3 µM]	-2%	1	29
COc1cccc(NC(=O)c2ncc(Cl)c(Cl)c2Cl)c1	7.3µM*	-1	6%	5.2µM*	-11	-15
COc1ccc(-c2cc(-c3nnc(COC(=O)c4ccncc4)o3)c3ccccc3n2)cc1OC	-28%	-1	8%	9.2µM*	-4	?
O=c1c2oc3ccccc3c2n(Cc2ccc(F)cc2)c(=O)n1Cc1ccco1	?	/	5%	?	/	/
COc1ccccc1N(O)C1CC(=O)N(c2ccc(Br)cc2)C1=O (stereo not given)	18µM*	-9	-2%	?	-10	-1
CCOC(=O)c1c(C)[nH]c(C(=O)CSc2nc(C)cc(C)n2)c1C	15µM*	-3	2%	21µM*	3	-26
Cc1nc2c(-c3ccc(F)cc3)cnn2c(N)c1-c1ccc(F)cc1	21µM*	19	/	4.6µM*	3	-67*
COc1cccc(N2CCN(c3ncc4c(n3)CCN(Cc3ccc(Br)cc3)C4)CC2)c1	13µM*	/	6%	9.2µM*	/	/
SMILES	DT40 TDP1 CPT	CtBP-E1A inh	TDP1 inh	TDP1 cell noCPT	Six1-Eya2 inh	IL-1B inflam inh
CC(=O)c1ccc(N2CCN(C(=O)c3cc4c(s3)CCCC4)CC2)cc1	23µM*	-11	3%	?	1	-5
CC(C)(C)c1cc(CCC(=O)N2CCCC2)cc(C(C)(C)C)c1O	?	-25	4%	?	-23	-21
Cc1cc(C)c(NC(=O)Cn2nnc(-c3nc(-c4ccncc4)no3)c2N)c(C)c1	0%	/	6%	-4%	/	/
CSc1ccc(S(=O)(=O)NCC(=O)OC(C)C(=O)NCc2ccccc2)cc1[N+](=O)[O-] (stereo not given)	5%	22	-8%[0.505 µM]	-13%	-3	13
CCOC(=O)c1cc2c(=O)n3ccccc3nc2n(CC2CCCO2)c1=NC(=O)c1ccc(OCC)cc1 (stereo not given)	6.5µM*	/	6%	5.8µM*	/	/
O=C(OCc1nnc(-c2ccc(Cl)cc2)o1)c1ccncc1	0%	1	4%	3%	2	-4
COc1ccc2[nH]cc(C(=O)CNc3nc(C)cs3)c2c1	?	-10	10%	?	-16	-12
COc1cccc(NC(=O)c2oc3ccc(S(=O)(=O)N4CCC5(CC4)OCCO5)cc3c2C)c1	5.8µM*	/	8%	5.2µM*	/	/
COc1ccc(Br)cc1/C=C/c1ccc2cccc(O)c2n1	?	-6	/	21µM*	-3	60
CC(=O)c1ccc(NC(=O)/C(=C\c2ccco2)NC(=O)c2ccco2)cc1	4%	4	9%	18%	0	13
Cc1cc(C)c2c(c1)c1nnc(SCCN3CCCCC3)nc1n2C	?	-25	/	21µM*	-11	-72*
CN(C)c1ccc(C(C(=O)NCc2ccccc2)N(Cc2ccco2)C(=O)c2snc(C(N)=O)c2N)cc1 (stereo not given)	15µM*	-23	/	8.2µM*	-22	-72*
Cc1ccc(S(=O)(=O)N2CCCC2CNC(=O)C(=O)Nc2ccccc2)cc1 (stereo not given)	29µM*	0	/	?	30	?
CC1CCN(C(=O)Nc2cccc(NC(=O)N3CCC(C)CC3)c2)CC1	-6%	-8	-1%	5.2µM*	1	?
Cn1cc([N+](=O)[O-])c(C(=O)NNC(=O)c2ccc([N+](=O)[O-])cc2)n1	1%	/	0%	-17%	-2	-14
CCOc1ccc(NS(=O)(=O)c2ccc3c(c2)oc(=O)n3C)cc1	-29%	14	0%	?	-1	5
CCOC(=O)N1CCN(CC(=O)Nc2sccc2C#N)CC1	21µM*	35	5%	15µM*	9	68
CC(CCc1ccco1)NC(=O)c1cc2c(-c3ccccc3F)nn(C)c2s1 (stereo not given)	?	-23	7%	?	?	-24
Brc1ccc2ncnc(Nc3ccc(N4CCOCC4)cc3)c2c1	12µM*	?	9%	9.2µM*	-23	-16
CCCCCCSc1cccc(-c2nc3ccccn3c2NCc2ccccc2)c1	16µM*	5	1%	16µM*	8	-30
NS(=O)(=O)c1ccc(NC(=O)COC(=O)c2ccc(S(=O)(=O)N3CCOCC3)cc2)cc1	-9%	9	-2%	-12%	2	28
Cn1cccc1CNCc1ccc(F)cc1	-24%	9	0%	-7%	-16	2
CCC1(c2ccccc2)C(=O)N=C(N)N(C#N)C1=O (stereo not given)	-3%	8	/	1%	-2	4
